KB-V1 cytotox: KB-V1 MDR subline cytotoxicity; KB-V1 MDR cells viability, CellTiter-Glo, 72 h; Potency, µM (top dose mostly 46.1 µM), hits mostly cytotoxic; actives 3.4% (n = 400,000); AID 1347076; also: nearly all actives have a fitted effect of over 60% in size
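Cytotoxicity via CellTiter-Glo luminescence after 72 h compound exposure at 37 degrees C. Cells: drug-selected KB-V1 line, DMEM phenol-red free plus 10% FBS. Compounds tested at multiple concentrations; normalized data fitted to concentration-effect curves.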
SW480 rereplic: DNA re-replication induction in SW480 cells; SW480 DNA re-replication, Hoechst DNA content imaging, 48 h; Potency, µM (series often up to 46.1 µM), most hits filed as activators; actives 1.8% (n = 340,000); AID 624297; also: nearly all actives have a fitted effect of over 55% in size
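First, 250 cells per well were seeded. Next, compound or vehicle (23 nL) was pinned in, plates sat 48 hr at 37 C. Finally Hoechst was added for 40 min before fluorescence scanning.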
HT1080 IDH1KD tx: HT-1080 IDH1 knockdown cell toxicity (counter line); actives 2% (n = 360,000); HT-1080 IDH1 knockdown viability, ATP luminescence, 48 h; AID 686971; Potency, µM (titrated, usually from 46.1 µM), most hits filed as cytotoxic
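HT-1080-IDH1KD cells (IDH1 knocked down), 750/well in RPMI with 5% FBS, treated with compound 48 h at 37 degrees C. Viability by CellTiter-Glo luminescence, normalised to DMSO and no-cell wells; concentration-response curves classed.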
KB-3-1 tox: kills parental KB-3-1 adenocarcinoma cells | KB-3-1 viability, CellTiter-Glo ATP luminescence, 72 h | Potency, µM (top dose mostly 46.1 µM), actives largely listed as cytotoxic | actives 1.4% (n = 400,000); also: nearly all actives have a fitted effect of over 60% in size
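Parental KB-3-1 adenocarcinoma cells in phenol-red-free DMEM with 10% FBS were pin-treated with compounds at several concentrations, incubated 72 h at 37 °C, and viability read by CellTiter-Glo luminescence; concentration-effect curves were fitted after normalization.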
HT1080-NT tox: kills 2HG-producing HT-1080-NT fibrosarcoma cells. AID 686970. Potency, µM (top dose mostly 46.1 µM), actives largely listed as cytotoxic. actives 1.6% (n = 360,000). HT-1080-NT fibrosarcoma viability, CellTiter-Glo ATP luminescence, 48 h;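 also: NT is the 2HG producing partner of a matched IDH1 knockdown line; nearly all actives have a fitted effect of over 55% in size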
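Luminescent CellTiter-Glo readout after 48 hours of compound exposure at 37 degrees C defined viability of HT-1080-NT cells. Activity was normalized to DMSO wells and cell-free media wells; concentration-response curves were fitted and assigned curve classes.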
MCF10A rerep: inducers of DNA re-replication in MCF 10A breast cells | MCF 10A DNA re-replication, Hoechst nuclear intensity, 48 h | Potency, µM (titrated, usually from 46.1 µM), hits mostly activators | actives 2.9% (n = 350,000); also: nearly all actives have a fitted effect of over 50% in size
Numbers stand for hits; 0 = inactive; ? = inconclusive; - = no result shown. Most compounds without a hit are left out; they make up all but 7.9% or so of the library. Calls follow the shape of the dose curve; as a rule, active = well fitted curve in the direction sought with a large enough effect; inconclusive = small, poorly fitted or top-dose-only effect, or another doubt; inactive = no such curve, though single readings can be large; an effect the other way counts as inactive or inconclusive.

SMILES | KB-V1 cytotox | SW480 rereplic | HT1080 IDH1KD tx | KB-3-1 tox | HT1080-NT tox | MCF10A rerep
COc1cccc(-c2cc(C(=O)N3CCN(c4ncccn4)CC3)c3ccccc3n2)c1 | ? | 0 | 0 | 0 | 0 | 14.6µM
NC(=O)COc1ccc(-c2noc(COc3ccc(Cl)cc3)n2)cc1 | ? | - | - | 0 | - | -
COc1ccc(-n2c(SCC(=O)NC3CCCCC3)nc3c([nH]c4ccccc43)c2=O)cc1 | 0 | - | - | 0 | - | -
Cc1cc(C)c(NC(=O)Cn2nc(-c3ccncc3)ccc2=O)c(C)c1 | 0 | - | - | 0 | - | -
Clc1nssc1=Nc1ccc(Br)cc1 | ? | ? | ? | 0 | 16µM | ?
Cc1cc(C)c2cc3c(N)c(C(=O)N4CCOCC4)sc3nc2c1 | 0 | 0 | 0 | 0 | 0 | 0
Cc1ccc(Cl)cc1NC(=O)Cn1c(=O)n(Cc2ccccc2)c(=O)c2oc3ccccc3c21 | 0 | - | - | 0 | - | -
Cc1occc1C(=O)Nc1cccc(C(F)(F)F)c1 | 0 | 0 | 0 | 0 | 0 | 0
Clc1ccc(-n2ncc3c(NCC4CCCO4)ncnc32)cc1 (centres undefined) | 12µM | 18µM | ? | 23µM | ? | ?
CCn1cc(C(=O)NCc2ccc3c(c2)OCO3)c(=O)c2cc(F)c(N3CCN(C(=O)c4ccco4)CC3)cc21 | 0 | ? | 18µM | ? | 18µM | ?
CCCCCc1cc(=O)oc2c(C(CCN(CC)CC)c3cc(OC)c(OC)c(OC)c3)c(OC)cc(OC)c12 (centres undefined) | 0 | 0 | 18.4µM | ? | ? | 0
NS(=O)(=O)c1ccc(-c2ccc(/C=N/Nc3ccc(C(=O)O)cc3)o2)cc1 | 0 | ? | 0 | 0 | 0 | 0
COc1cc(SC)ccc1C(=O)NCCOc1ccc(C)c(C)c1 | 16µM | 0 | 0 | 0 | 0 | 0
O=C(COc1ccc(Cl)cc1Cl)NNC(=S)Nc1ccc(F)cc1 | 21µM | 0 | 0 | 0 | 0 | 0
CCOC(=O)c1sc(NC(=O)CSc2nnc(C)s2)c(C(=O)OCC)c1C | 1.6µM | 0 | 0 | 0 | 0 | 0
CN(C)c1ccc(/C=[N+]2\C(=O)CC(=O)NC2=O)cc1 | 0 | - | - | 0 | - | -
N#CCCN(C(=O)COC(=O)c1nc(Cl)ccc1Cl)c1ccccc1 | 0 | 0 | 0 | 0 | 0 | 0
CCC(=O)N1CCc2cc(Br)cc(S(=O)(=O)CCC(=O)NCCc3ccccc3Cl)c21 | 0 | - | - | 0 | - | -
CN(C)CCN(C)C1CN(Cc2ccccc2)S(=O)(=O)C1 (centres undefined) | 0 | - | 0 | 0 | 0 | -
CCn1c2ccccc2c2cc(NC(=O)CSc3nnc(-c4ccccc4)o3)ccc21 | ? | 0.65µM | 21µM | 0 | ? | ?
CC(C)C[C@@H]1O[C@H](CCc2ccccc2)CC2=C1C(=O)OC(C)(C)O2 | 0 | - | 23µM | ? | ? | -
CC(=O)NC[C@H]1O[C@@H](n2ccc(N)nc2=O)[C@H](O)[C@@H]1O | 0 | - | 0 | 0 | 0 | -
CCOc1ccc(C(=O)NCCn2cc(SCC(=O)Nc3ccc4c(c3)OCCO4)c3ccccc32)cc1 | ? | - | - | 0 | - | -
O=C(Nc1cc(S(=O)(=O)N2CCCCC2)ccc1N1CCOCC1)c1ccc(F)cc1 | ? | ? | 0 | 0 | 0 | 0
COc1ccc(N(C(=O)c2ccccc2)S(=O)(=O)c2cccs2)cc1 | 0 | 0 | ? | 0 | 16µM | ?
COc1ccccc1-c1cc(NC=O)c2ncc(-c3ccc(F)cc3)n2c1 | 9.2µM | - | 18.4µM | 16.4µM | ? | -
COc1cc(NC(=O)Nc2c[nH]c(=O)[nH]c2=O)cc(OC)c1OC | ? | - | - | 0 | - | -
COc1cccc(N2CCN(C(=O)c3ccc(CS(=O)c4ccc(Cl)cc4)o3)CC2)c1 (centres undefined) | ? | ? | 1.8µM | 8.2µM | ? | ?
CN(Cc1ccccc1)c1ncnc2sccc12 | ? | ? | ? | 0 | 0 | ?
O=C(Nc1ccc(OC(F)(F)F)cc1)C(NS(=O)(=O)c1cccc2nsnc12)c1ccccc1 (centres undefined) | ? | - | - | 0 | - | -

Screening data (PubChem)
